# Test results reported in PubChem BioAssay (NCI).
# Compounds without any hit were thinned out: in the full panel of roughly 79,000, 15% have a hit. Unmarked numbers belong to inactive results. Calls of active or inactive are those of the source. Rule as the data show it: active = growth inhibition above about 70%; inactive = the rest.
# What was measured:
# [1] = NCI Yeast Anticancer Drug Screen. Data for the rad50 strain (AID 155);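 also: 0% = growth of vehicle-only cultures of the same strain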; settings: S. cerevisiae rad50 strain growth inhibition; at 50.0 µM; hits give high values
# Summary of the method: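 Readout: growth inhibition relative to vehicle-treated cultures. Compound exposure was carried out in a genetically defined yeast strain deficient in DNA damage repair.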
# [2] = NCI Yeast Anticancer Drug Screen. Data for the mec2-1 strain (AID 157); settings: S. cerevisiae mec2-1 strain, at 50.0 µM, hits give high values
# Summary of the method: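 Cells of the genetically defined mec2-1 yeast strain are incubated with test compound. Inhibition of growth is calculated against vehicle-treated controls.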
# [3] = NCI Yeast Anticancer Drug Screen. Data for the sgs1 mgt1 strain (AID 161);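 also: 0% = growth of cultures given vehicle only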; settings: S. cerevisiae sgs1 mgt1 strain, at 50.0 µM, hits give high values
# Summary of the method: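 Read-out: growth inhibition vs vehicle controls. Cells: mutant yeast strain deficient in DNA damage repair.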
# [4] = NCI Yeast Anticancer Drug Screen. Data for the bub3 strain (AID 167); settings: S. cerevisiae bub3 mutant strain, at 50.0 µM, hits give high values
# Summary of the method: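 Readout: yeast growth inhibition, expressed relative to vehicle-only wells. The test organism is a mutant strain from a panel with lesions in DNA repair or checkpoint genes.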
# [5] = NCI Yeast Anticancer Drug Screen. Data for the mlh1 rad18 strain (AID 175); settings: S. cerevisiae mlh1 rad18 strain growth inhibition; at 50.0 µM; hits give high values
# Summary of the method: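 Compound-treated yeast growth, normalised to vehicle controls. Strain bears defined DNA repair mutations.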
SMILES,growth inhibition [1],growth inhibition [2],growth inhibition [3],growth inhibition [4],growth inhibition [5]
Cc1c([N+](=O)[O-])ccn1C,-1.55%,10.9%,-5.7%,7.2%,-3.7%
CCC(C)OC(=O)/C=C/c1ccccc1 (stereo not given),1.35%,3.15%,-1.8%,-10.2%,-10.6%
C=C(C)COc1ccc2c(c1)CCC1C2CCC2(C)C1CCC2(C)O (stereo not given),21%,0.45%,3.75%,-0.9%,6.6%
Oc1ccccc1C=Nc1ccc2c(ccc3c4ccccc4ccc23)c1,51.8%,39.8%,28%,48.1%,39.8%
COC1/C=C/OC2(C)Oc3c(C)c(O)c4c(O)c(c(/C=N/N5CC(C)N(C(=O)c6ccccc6)C(C)C5)c(O)c4c3C2=O)NC(=O)C(C)=C/C=C/C(C)C(O)C(C)C(O)C(C)C(OC(C)=O)C1C (stereo not given),-5.8%,-13.6%,-23.8%,25.2%,5.45%
O=C1C/C(=C/c2ccccc2[N+](=O)[O-])C(=O)N1c1ccccc1,16.4%,4.35%,13.4%,3.8%,11.2%
CCCCOC(=O)COc1ccc(OC)cc1,-4.5%,-22.1%,-13.3%,3.45%,6.2%
CCCCCCC[CH2][Sn]1([CH2]CCCCCCC)[O]C(=O)c2cccnc2[O]1,27.4%,7.3%,13.2%,17.2%,19.8%
COc1ccc(N(C)CN(C)c2nc(N(C)C)nc(N(C)C)n2)cc1,-67.8%,-30.8%,-43%,-60.8%,-62.9%
COCCCNc1nc(N)c(C#N)c(C#N)c1C#N,4.3%,-6.15%,2.85%,19.3%,22.2%
Cc1ncc([N+](=O)[O-])n1CCSC(N)=O,-6.75%,-13.6%,-11.2%,16.8%,33.5%
CC1(C)N=C(Oc2ccccc2)n2nccc2N1,-12.6%,-15.6%,-14.6%,-18.3%,-29.6%
CCOC(=O)c1ccc(N(CC(=O)O)S(=O)(=O)c2ccc(C)cc2)s1,17.5%,-1%,2.5%,0.85%,-8.8%
O=C(OCc1ccccc1CN1CCOCC1)c1ccccc1,2.55%,16.4%,9.5%,-15.8%,8.3%
ClC1=CC(Cl)=C2N=C(N3CCCC3)N=C3N=C(C(Cl)(Cl)Cl)N=C1N32,-2.8%,22.6%,3.6%,3.2%,-20.4%
O=C(O)/C=C\Sc1ccccc1C(=O)O,2.05%,-15.9%,-6.5%,-10.2%,23.1%

SMILES,growth inhibition [1],growth inhibition [2],growth inhibition [3],growth inhibition [4],growth inhibition [5]
C=CCc1cc2c(cc1COC(C)=O)OCO2,-35.7%,-17.9%,-15.4%,-10.6%,-28%
CN1C(=O)c2ccccc2Cc2c(Cl)ncnc21,-0.5%,26.4%,11.2%,28.6%,2.1%
O=C(O)/C=C/c1ccccc1C(=O)O,11.3%,-4.3%,4.05%,-11.4%,6.05%
O=C(O)C1C=CC2OC2C1C(=O)O (stereo not given),2.9%,-28.2%,-5.95%,1.1%,4.7%
CC(=O)Nc1ccc(S(=O)(=O)NNC(=O)NNS(=O)(=O)c2ccc(NC(C)=O)cc2)cc1,-6.15%,-7.2%,-11.5%,-7%,-10.4%
Cc1nc2ccc(Cl)cc2c(=O)[nH]1,-6.35%,-6.45%,-8.65%,-16.2%,0.9%
CCCc1c(O)c(=O)c2c(OC)cc(OC)c3c4c(OC)cc(OC)c5c(=O)c(O)c(CCC)c(c1c23)c54,86.1% (active),89.4% (active),81.3% (active),75.8% (active),89% (active)
COc1ccc(NC(C)=O)cc1C1CCC(=O)N1 (stereo not given),12.2%,7.25%,-1.65%,-19%,-23.6%
O=C(O)c1oc2cccc3c2c1CCC3,-3.6%,1.3%,5.4%,-1.35%,-4.2%
NC12CCC(CC1)C2,-14.3%,13.3%,-14.1%,-10.4%,-4.8%
O=C(Nc1nncs1)c1cccs1,-13.8%,-6.45%,-5.6%,-11.2%,-27.5%
Cc1cccc(C(C)C)c1NC(=O)C(=O)CC(=O)c1c(C)n([O-])c2ccccc2[n+]1=O,-7.2%,9.45%,-10%,-13.1%,-16.2%
CC(C)=CC(=O)N1CCN(C(=O)C=C(C)C)CC1,-33.9%,-20.1%,-5.75%,10.9%,-10.4%
CC1C=CC(C)N(c2nnnn2C)N1c1nnnn1C (stereo not given),-11.6%,9.75%,14.9%,-2.6%,-3.9%
O=C(CCn1[nH]c(=O)c(Cl)c(Cl)c1=O)NOCCCc1ccccc1,0.3%,-21.7%,-8.5%,4.3%,-11.6%
